{"source": "the supplement of paper PMC3342239", "note": "Where a name gives a salt, the structure may show the parent alone."}
{"tested_on": "Saccharomyces cerevisiae", "test": "fraction of cells in G1 phase (DNA content, flow cytometry); higher = more cells with unreplicated DNA (G1 delay)", "settings": "temperature: 30 C; YPD; BY4741 PDR5+ SNQ2+; drug added to: actively dividing cells; 4.33 h", "description": "(§1)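 S. cerevisiae cultures in YPD at 30°C were treated with each drug of the Enzo FDA-approved library at 20 µg/ml (final µM given per drug). Cells were fixed after 6–7 h (S1) or 6 h (S2), or after 4.33 h for BY4741 (S3), then stained with SYTOX Green. %G1 is the Dean-Jett-Fox G1 peak area divided by the G1+G2/M peak areas, written as a fraction and averaged over at least two independent experiments. DMSO reference: mean ~0.49; >0.60 is called High G1 and <0.3876 Low G1. Scale: lower means mitotic delay.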"}
{"smiles": "CC(C)COCC(CN(Cc1ccccc1)c1ccccc1)N1CCCC1", "note": "(stereo not drawn) [Bepridil] (48.4262 µM)", "fraction of cells in G1 phase": 0.391}
{"smiles": "CC(C(O)c1ccc(O)cc1)N1CCC(Cc2ccccc2)CC1", "note": "(stereo not drawn) [Ifenprodil] (61.4525 µM)", "fraction of cells in G1 phase": 0.41}
{"smiles": "CC(C)C(=O)c1c(C(C)C)nn2ccccc12", "note": "[Ibudilast] (86.8386 µM)", "fraction of cells in G1 phase": 0.462}
{"tested_on": "Saccharomyces cerevisiae", "test": "fraction of cells in G1 phase (DNA content, flow cytometry); higher = more cells with unreplicated DNA (G1 delay)", "settings": "temperature: 30 C; YPD; JTY2953 pdr5 snq2 (sensitized); drug added to: actively dividing cells; 6 h", "description": "as §1"}
{"smiles": "O=C1Nc2ccc(Cl)cc2[C@@](C#CC2CC2)(C(F)(F)F)O1", "note": "[Efavirenz] (63.355 µM)", "fraction of cells in G1 phase": 0.4}
{"smiles": "CCN(CC)C(=S)SSC(=S)N(CC)CC", "note": "[Disulfiram] (67.4445 µM)", "fraction of cells in G1 phase": 0.466}
{"smiles": "CC(C)COCC(CN(Cc1ccccc1)c1ccccc1)N1CCCC1", "note": "(stereo not drawn) [Bepridil] (48.4262 µM)", "fraction of cells in G1 phase": 0.637}
{"smiles": "Cc1ccc(-c2cc(C(F)(F)F)nn2-c2ccc(S(N)(=O)=O)cc2)cc1", "note": "[Celecoxib] (52.4412 µM)", "fraction of cells in G1 phase": 0.299}
{"smiles": "CC(C(O)c1ccc(O)cc1)N1CCC(Cc2ccccc2)CC1", "note": "(stereo not drawn) [Ifenprodil] (61.4525 µM)", "fraction of cells in G1 phase": 0.694}
{"smiles": "Clc1ccc(CO/N=C(\\Cn2ccnc2)c2ccc(Cl)cc2Cl)c(Cl)c1", "note": "[Oxiconazole nitrate] (46.6053 µM)", "fraction of cells in G1 phase": 0.397}
{"smiles": "Clc1ccc(CCC(Cn2ccnc2)Sc2c(Cl)cccc2Cl)cc1", "note": "(stereo not drawn) [Butoconazole nitrate] (42.123 µM)", "fraction of cells in G1 phase": 0.478}
{"smiles": "CC(C)C(=O)c1c(C(C)C)nn2ccccc12", "note": "[Ibudilast] (86.8386 µM)", "fraction of cells in G1 phase": 0.698}
{"tested_on": "Saccharomyces cerevisiae", "test": "fraction of cells in G1 phase (DNA content, flow cytometry); higher = more cells with unreplicated DNA (G1 delay)", "settings": "temperature: 30 C; YPD; JTY2953 pdr5 snq2 (sensitized); drug added to: cultures diluted from stationary phase; 6-7 h", "description": "as §1"}
{"smiles": "CC(=O)O[C@@]12CO[C@@H]1C[C@H](O)[C@@]1(C)C(=O)[C@H](O)C3=C(C)[C@@H](OC(=O)[C@H](O)[C@@H](NC(=O)OC(C)(C)C)c4ccccc4)C[C@@](O)([C@@H](OC(=O)c4ccccc4)[C@H]21)C3(C)C", "note": "[Docetaxil] (24.7555 µM)", "fraction of cells in G1 phase": 0.507}
{"smiles": "O=C1Nc2ccc(Cl)cc2[C@@](C#CC2CC2)(C(F)(F)F)O1", "note": "[Efavirenz] (63.355 µM)", "fraction of cells in G1 phase": 0.879}
{"smiles": "CC(C)OC(=O)CCC/C=C\\C[C@@H]1[C@@H](CC[C@@H](O)CCc2ccccc2)[C@H](O)C[C@@H]1O", "note": "[Latanoprost] (46.2315 µM)", "fraction of cells in G1 phase": 0.528}
{"smiles": "CNCCCC12CCC(c3ccccc31)c1ccccc12", "note": "[Maprotiline HCl] (72.0947 µM)", "fraction of cells in G1 phase": 0.475}
{"smiles": "O=C(CCCCCCC(=O)Nc1ccccc1)NO", "note": "[Vorinostat] (75.6716 µM)", "fraction of cells in G1 phase": 0.482}
{"smiles": "CN1CCC(=C2c3ccccc3C=Cc3ccccc32)CC1", "note": "[Cyproheptadine] (69.5874 µM)", "fraction of cells in G1 phase": 0.426}
{"smiles": "Nc1nc2ccc(OC(F)(F)F)cc2s1", "note": "[Riluzole HCl] (85.3967 µM)", "fraction of cells in G1 phase": 0.551}
{"smiles": "CC(C)(C#N)c1cc(Cn2cncn2)cc(C(C)(C)C#N)c1", "note": "[Anastrozole] (68.1723 µM)", "fraction of cells in G1 phase": 0.518}
{"smiles": "CCn1cc(C(=O)O)c(=O)c2cc(F)c(N3CCNCC3)nc21", "note": "[Enoxacin] (62.4364 µM)", "fraction of cells in G1 phase": 0.512}
{"smiles": "COc1ccc(C(=O)NCc2cccnc2)cc1C(=O)NCc1cccnc1", "note": "[Picotamide] (53.1323 µM)", "fraction of cells in G1 phase": 0.459}
{"smiles": "CCN(CC)C(=S)SSC(=S)N(CC)CC", "note": "[Disulfiram] (67.4445 µM)", "fraction of cells in G1 phase": 0.876}
{"smiles": "CN(C)CCC[C@@]1(c2ccc(F)cc2)OCc2cc(C#N)ccc21", "note": "[Escitalopram] (61.652 µM)", "fraction of cells in G1 phase": 0.496}
{"smiles": "CC[C@@]1(O)C(=O)OCc2c1cc1n(c2=O)Cc2cc3cc(O)ccc3nc2-1", "note": "[10-hydroxycamptothecin] (54.8906 µM)", "fraction of cells in G1 phase": 0.499}
{"smiles": "CC(=O)OCC[N+](C)(C)C", "note": "[Acetylcholine Cl] (136.789 µM)", "fraction of cells in G1 phase": 0.483}
{"smiles": "CC(C)COCC(CN(Cc1ccccc1)c1ccccc1)N1CCCC1", "note": "(stereo not drawn) [Bepridil] (48.4262 µM)", "fraction of cells in G1 phase": 0.601}
{"smiles": "Cc1ccc(-c2cc(C(F)(F)F)nn2-c2ccc(S(N)(=O)=O)cc2)cc1", "note": "[Celecoxib] (52.4412 µM)", "fraction of cells in G1 phase": 0.863}
{"smiles": "COc1c(C)c2c(c(O)c1C/C=C(\\C)CCC(=O)O)C(=O)OC2", "note": "[Mycophenolic acid] (62.4326 µM)", "fraction of cells in G1 phase": 0.54}
{"smiles": "CC(C(O)c1ccc(O)cc1)N1CCC(Cc2ccccc2)CC1", "note": "(stereo not drawn) [Ifenprodil] (61.4525 µM)", "fraction of cells in G1 phase": 0.61}
{"smiles": "CC(C)OC(=O)C(C)(C)Oc1ccc(C(=O)c2ccc(Cl)cc2)cc1", "note": "[Fenofibrate] (55.4261 µM)", "fraction of cells in G1 phase": 0.497}
{"smiles": "CC#CCC(C)[C@H](O)/C=C/[C@@H]1[C@H]2C/C(=C/CCCC(=O)O)C[C@H]2C[C@H]1O", "note": "(stereo partly drawn) [Iloprost] (55.4788 µM)", "fraction of cells in G1 phase": 0.481}
{"smiles": "N#Cc1ccc(C(c2ccc(C#N)cc2)n2cncn2)cc1", "note": "[Letrozole] (70.099 µM)", "fraction of cells in G1 phase": 0.519}
{"smiles": "COC(=O)C1=C(C)NC(C)=C(C(=O)OCCN(C)Cc2ccccc2)C1c1cccc([N+](=O)[O-])c1", "note": "(stereo not drawn) [Nicardipine] (38.7597 µM)", "fraction of cells in G1 phase": 0.5}
{"smiles": "Clc1ccc(CO/N=C(\\Cn2ccnc2)c2ccc(Cl)cc2Cl)c(Cl)c1", "note": "[Oxiconazole nitrate] (46.6053 µM)", "fraction of cells in G1 phase": 0.853}
{"smiles": "CN(C)C(=N)NC(=N)N", "note": "[Metformin] (154.84 µM)", "fraction of cells in G1 phase": 0.516}
{"smiles": "Clc1ccc(CCC(Cn2ccnc2)Sc2c(Cl)cccc2Cl)cc1", "note": "(stereo not drawn) [Butoconazole nitrate] (42.123 µM)", "fraction of cells in G1 phase": 0.904}
{"smiles": "CC(C)C(=O)c1c(C(C)C)nn2ccccc12", "note": "[Ibudilast] (86.8386 µM)", "fraction of cells in G1 phase": 0.604}
{"smiles": "Cn1c(NCCN(CCO)CCCc2ccc([N+](=O)[O-])cc2)cc(=O)n(C)c1=O", "note": "[Nifekalant HCl] (49.327 µM)", "fraction of cells in G1 phase": 0.479}
